Data as given in PubChem BioAssay AID1159580 (chemical genetic matrix, 2015).
Values joined by “and” are separate entries in the source; they are usually repeats but may differ in a detail not shown here. Equal values may be shown once. About 2,000 (36%) of roughly 5,500 compounds were called active. About 18% were inconclusive and are not listed. No stated cut-off is given here; in the data, active means normalized growth mostly below about 0.91 (no sharp cut-off); inconclusive means no clear call, values can overlap the other calls; inactive means mostly above about 0.92. The list shows a part of the results.

Test: chemical genetic growth profiling, strain panel (AID 1159580);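 further: tested at 20 µM; growth read once vehicle control cultures reached saturation at 30 °C; 1 = growth at the plate median or of vehicle wells; lower values mean less growth of the strain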
Conditions: growth OD

Measured: normalized growth

CN1C(=O)CCS(=O)(=O)C1c1ccc(Cl)cc1 (stereo unspecified)
inactive: S. cerevisiae deletion strains, locus YJR075W, strain HOC1, hits give low values 1.04 and 1.02 | S. cerevisiae deletion strains, locus YKL009W, strain mrt4, hits give low values 1.03 | S. cerevisiae deletion strains, locus YKL068W, hits give low values 1.01 | S. cerevisiae deletion strains, locus YKL085W, strain MDH1 (second series), hits give low values 1.01 | S. cerevisiae deletion strains, locus YKL085W, strain MDH1, hits give low values 1.01 | S. cerevisiae deletion strains, locus YKL160W, strain elf1, hits give low values 1.02 | S. cerevisiae deletion strains, locus YKL190W, strain CNB1, hits give low values 1.01 | S. cerevisiae deletion strains, locus YKR001C, strain vps1, hits give low values 1.01 | S. cerevisiae deletion strains, locus YKR026C, strain gcn3, hits give low values 0.976 | S. cerevisiae deletion strains, locus YKR091W, strain srl3, hits give low values 0.984 | S. cerevisiae deletion strains, locus YLL001W, strain dnm1, hits give low values 0.979 | S. cerevisiae deletion strains, locus YLL026W, hits give low values 0.999 | S. cerevisiae deletion strains, locus YLL041C, strain sdh2, hits give low values 0.984 | S. cerevisiae deletion strains, locus YLR027C, strain aat2, hits give low values 0.998 | S. cerevisiae deletion strains, locus YLR039C, strain RIC1, hits give low values 1.04 | S. cerevisiae deletion strains, locus YLR058C, strain SHM2, hits give low values 1.01 | S. cerevisiae deletion strains, locus YLR102C, strain apc9, hits give low values 1.01 | S. cerevisiae deletion strains, locus YLR113W, strain HOG1, hits give low values 0.99 | S. cerevisiae deletion strains, locus YLR221C, strain rsa3, hits give low values 0.978 | S. cerevisiae deletion strains, locus YLR258W, strain gsy2, hits give low values 0.988 | S. cerevisiae deletion strains, locus YLR262C, strain YPT6 (second series), hits give low values 0.987 | S. cerevisiae deletion strains, locus YLR262C, strain YPT6, hits give low values 1.06 | S. cerevisiae deletion strains, locus YLR268W, strain sec22, hits give low values 1.06 | S. cerevisiae deletion strains, locus YLR320W, strain mms22, hits give low values 0.939 | S. cerevisiae deletion strains, locus YLR330W, strain CHS5, hits give low values 1.01 | S. cerevisiae deletion strains, locus YLR342W, strain FKS1 (second series), hits give low values 1.01 | S. cerevisiae deletion strains, locus YLR342W, strain FKS1, hits give low values 1.01 | S. cerevisiae deletion strains, locus YLR357W, strain rsc2, hits give low values 0.954 | S. cerevisiae deletion strains, locus YLR370C, strain arc18, hits give low values 0.991 | S. cerevisiae deletion strains, locus YLR371W, strain rom2, hits give low values 1.02 | S. cerevisiae deletion strains, locus YLR384C, strain iki3, hits give low values 0.996 | S. cerevisiae deletion strains, locus YLR418C, strain cdc73, hits give low values 1.02 | S. cerevisiae deletion strains, locus YML016C, strain PPZ1, hits give low values 1.01 | S. cerevisiae deletion strains, locus YML032C, strain rad52, hits give low values 1.04 | S. cerevisiae deletion strains, locus YML120C, strain ndi1, hits give low values 0.948 | S. cerevisiae deletion strains, locus YML124C, strain tub3, hits give low values 1.01 | S. cerevisiae deletion strains, locus YMR058W, strain fet3, hits give low values 0.979 | S. cerevisiae deletion strains, locus YMR078C, strain ctf18, hits give low values 1.02 | S. cerevisiae deletion strains, locus YMR125W, strain sto1, hits give low values 0.982 | S. cerevisiae deletion strains, locus YMR129W, hits give low values 0.974 | S. cerevisiae deletion strains, locus YMR205C, strain PFK2, hits give low values 0.947 | S. cerevisiae deletion strains, locus YMR223W, strain ubp8, hits give low values 1 | S. cerevisiae deletion strains, locus YMR231W, strain pep5, hits give low values 0.987 | S. cerevisiae deletion strains, locus YMR263W, strain SAP30, hits give low values 1.02 and 0.996 | S. cerevisiae deletion strains, locus YMR307W, strain GAS1, hits give low values 1 and 0.99 | S. cerevisiae deletion strains, locus YNL067W, strain RPL9B, hits give low values 1.03 | S. cerevisiae deletion strains, locus YNL071W, strain lat1, hits give low values 0.979 | S. cerevisiae deletion strains, locus YNL128W, strain TEP1, hits give low values 1.03 | S. cerevisiae deletion strains, locus YNL153C, strain GIM3, hits give low values 1.02 and 0.995 | S. cerevisiae deletion strains, locus YNL175C, strain NOP13, hits give low values 1.01 | S. cerevisiae deletion strains, locus YNL183C, strain NPR1, hits give low values 0.883 | S. cerevisiae deletion strains, locus YNL197C, strain WHI3, hits give low values 1 | S. cerevisiae deletion strains, locus YNL209W, strain ssb2, hits give low values 0.984 | S. cerevisiae deletion strains, locus YNL224C, strain SQS1, hits give low values 1 | S. cerevisiae deletion strains, locus YNL233W, strain BNI4, hits give low values 1.02 | S. cerevisiae deletion strains, locus YNL248C, strain rpa49, hits give low values 1.03 | S. cerevisiae deletion strains, locus YNL250W, strain rad50, hits give low values 1.01 | S. cerevisiae deletion strains, locus YNL271C, strain bni1, hits give low values 1.02 | S. cerevisiae deletion strains, locus YNL298W, strain CLA4, hits give low values 1.02 | S. cerevisiae deletion strains, locus YNL307C, strain MCK1, hits give low values 1.01 | S. cerevisiae deletion strains, locus YNL322C, strain KRE1 (second series), hits give low values 1 | S. cerevisiae deletion strains, locus YNL322C, strain KRE1, hits give low values 1.01 | S. cerevisiae deletion strains, locus YNR049C, strain mso1, hits give low values 0.992 | S. cerevisiae deletion strains, locus YNR052C, strain pop2, hits give low values 1.02 | S. cerevisiae deletion strains, locus YOL006C, strain TOP1, hits give low values 1.1 | S. cerevisiae deletion strains, locus YOL012C, strain htz1 0.9 | S. cerevisiae deletion strains, locus YOL147C, strain pex11, hits give low values 1.01 | S. cerevisiae deletion strains, locus YOR001W, strain rrp6, hits give low values 0.94 | S. cerevisiae deletion strains, locus YOR061W, strain CKA2, hits give low values 1.01 | S. cerevisiae deletion strains, locus YOR069W, strain VPS5, hits give low values 1.01 | S. cerevisiae deletion strains, locus YOR070C, strain gyp1, hits give low values 0.993 | S. cerevisiae deletion strains, locus YOR080W, strain dia2, hits give low values 0.982 | S. cerevisiae deletion strains, locus YOR083W, strain WHI5 (second series), hits give low values 1.03 | S. cerevisiae deletion strains, locus YOR083W, strain WHI5, hits give low values 0.994 | S. cerevisiae deletion strains, locus YOR106W, strain vam3, hits give low values 1.02 | S. cerevisiae deletion strains, locus YOR136W, strain idh2, hits give low values 1.01 | S. cerevisiae deletion strains, locus YOR144C, strain elg1, hits give low values 1.01 | S. cerevisiae deletion strains, locus YOR184W, strain ser1, hits give low values 1.01 | S. cerevisiae deletion strains, locus YOR231W, strain MKK1, hits give low values 0.996 | S. cerevisiae deletion strains, locus YOR265W, strain rbl2, hits give low values 0.982 | S. cerevisiae deletion strains, locus YOR270C, strain vph1, hits give low values 0.992 | S. cerevisiae deletion strains, locus YOR290C, strain snf2, hits give low values 1.01 | S. cerevisiae deletion strains, locus YOR316C, strain cot1, hits give low values 1.01 | S. cerevisiae deletion strains, locus YPL051W, strain arl3, hits give low values 1.03 | S. cerevisiae deletion strains, locus YPL055C, strain LGE1, hits give low values 1.05 and 1.03 | S. cerevisiae deletion strains, locus YPL078C, strain atp4, hits give low values 1.01 | S. cerevisiae deletion strains, locus YPL106C, strain sse1, hits give low values 0.952 | S. cerevisiae deletion strains, locus YPL240C, strain hsp82, hits give low values 0.981 | S. cerevisiae deletion strains, locus YPL241C, strain CIN2, hits give low values 1 and 1.01 | S. cerevisiae deletion strains, locus YPL256C, strain CLN2, hits give low values 0.956 | S. cerevisiae deletion strains, locus YPR119W, strain clb2, hits give low values 1.02 | S. cerevisiae deletion strains, locus YPR141C, strain kar3, hits give low values 1.01 | S. cerevisiae deletion strains, locus YPR163C, strain tif3, hits give low values 1.02 | S. cerevisiae deletion strains, locus YPR167C, strain met16, hits give low values 1.01 | S. cerevisiae deletion strains, strain wtn01, hits give low values 1.03 | S. cerevisiae strains, strain wild type, hits give low values 1.02
